Activity calls are given as the source filed them.
Assays:
[1] = system: PRMT1 (protein arginine N-methyltransferase 1); experiment: PRMT1 binders on small-molecule microarrays, primary screen, biochemical, small-molecule microarray, 635 nm fluorescence (AID 1088); details: small-molecule microarray binding, higher = more signal;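 also: binding of Prmt1 protein to compounds spotted on small-molecule microarray slides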
[2] = yeast growth modulation, basal conditions, primary screen, YJM789 clinical isolate, OD600, 24 h (AID 1089);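 also: growth of clinical yeast isolate S. cerevisiae YJM 789 seeded 1000 cells per well; test concentration not given here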; details: S. cerevisiae YJM789 growth, higher = more signal, called active from +8 up or from −8 down
[3] = fission yeast growth modulation, primary screen, strain 972, OD600, 24 h, no modulator (AID 1090);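 also: basal condition with compound alone and no growth modifier present; test concentration not given here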; details: S. pombe 972 growth, higher = more signal, called active from +8 up or from −8 down
[4] = S. cerevisiae growth modulation with rapamycin, primary screen, strain BY4716, OD600, 96 h (AID 1091); details: higher = more signal, called active from +8 up or from −8 down; also: test concentration not given here
[5] = biological target: Torsin-1A-interacting protein 2 (Homo sapiens) (UniProt Q8NFQ8); experiment: LULL1 binders on small-molecule microarray, primary screen, cell lysate, human LULL1 lysate, 635/667 nm fluorescence (AID 1092); details: hLULL1 lysate binding, 635 nm fluorescence, higher = more signal;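 also: probe is lysate of COS7 cells overexpressing human LULL1; score merges per-feature 667 nm fluorescence with signal-to-noise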
Torsin-1A-interacting protein 2 (Homo sapiens), sequence (Q8NFQ8 whole entry, looked up): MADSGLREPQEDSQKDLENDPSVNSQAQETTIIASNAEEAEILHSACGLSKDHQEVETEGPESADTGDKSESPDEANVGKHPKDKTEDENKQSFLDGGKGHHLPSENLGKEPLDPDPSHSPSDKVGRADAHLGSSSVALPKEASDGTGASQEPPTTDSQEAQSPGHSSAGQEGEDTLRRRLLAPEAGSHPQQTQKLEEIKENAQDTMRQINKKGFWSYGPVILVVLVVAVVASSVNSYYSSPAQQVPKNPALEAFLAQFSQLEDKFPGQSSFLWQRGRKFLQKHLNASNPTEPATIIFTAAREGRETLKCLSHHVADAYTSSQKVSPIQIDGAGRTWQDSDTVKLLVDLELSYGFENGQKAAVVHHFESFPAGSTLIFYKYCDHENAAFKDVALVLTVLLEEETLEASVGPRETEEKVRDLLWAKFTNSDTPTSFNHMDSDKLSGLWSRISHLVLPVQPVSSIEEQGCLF

[6] = E. coli growth modulation, two-sided OD650, primary screen, E. coli filamentation project, strain DRC41, 24 h (AID 1093); details: OD650, 24 h, higher = more signal, called active from +8 up or from −8 down;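 also: MC1000 strain lacking acrAB efflux and sulA so SOS filamentation is blocked; test concentration not given here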
[7] = small-molecule microarray binders of probe aLefty2, primary screen, biochemical, biotinylated probe, 635/667 nm fluorescence (AID 1094); details: higher = more signal;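 also: score merges spot fluorescence near 667 nm with spot signal-to-noise ratio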
[8] = system: Noggin (protein binding on small-molecule microarray); experiment: Noggin binders on small-molecule microarray, primary screen, biochemical, 635/667 nm fluorescence (AID 1095); details: 635 nm fluorescence, higher = more signal;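 also: score merges 667 nm feature fluorescence with signal to noise over triplicate slides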
[9] = biological target: Neurogenic locus notch homolog protein 3 (Homo sapiens) (UniProt Q9UM47); experiment: NOTCH3 binders on small-molecule microarray, primary screen, biochemical, 635/667 nm fluorescence (AID 1096); details: NOTCH3 binding, 635 nm fluorescence, higher = more signal
Neurogenic locus notch homolog protein 3 (Homo sapiens), sequence (Q9UM47 whole entry, looked up): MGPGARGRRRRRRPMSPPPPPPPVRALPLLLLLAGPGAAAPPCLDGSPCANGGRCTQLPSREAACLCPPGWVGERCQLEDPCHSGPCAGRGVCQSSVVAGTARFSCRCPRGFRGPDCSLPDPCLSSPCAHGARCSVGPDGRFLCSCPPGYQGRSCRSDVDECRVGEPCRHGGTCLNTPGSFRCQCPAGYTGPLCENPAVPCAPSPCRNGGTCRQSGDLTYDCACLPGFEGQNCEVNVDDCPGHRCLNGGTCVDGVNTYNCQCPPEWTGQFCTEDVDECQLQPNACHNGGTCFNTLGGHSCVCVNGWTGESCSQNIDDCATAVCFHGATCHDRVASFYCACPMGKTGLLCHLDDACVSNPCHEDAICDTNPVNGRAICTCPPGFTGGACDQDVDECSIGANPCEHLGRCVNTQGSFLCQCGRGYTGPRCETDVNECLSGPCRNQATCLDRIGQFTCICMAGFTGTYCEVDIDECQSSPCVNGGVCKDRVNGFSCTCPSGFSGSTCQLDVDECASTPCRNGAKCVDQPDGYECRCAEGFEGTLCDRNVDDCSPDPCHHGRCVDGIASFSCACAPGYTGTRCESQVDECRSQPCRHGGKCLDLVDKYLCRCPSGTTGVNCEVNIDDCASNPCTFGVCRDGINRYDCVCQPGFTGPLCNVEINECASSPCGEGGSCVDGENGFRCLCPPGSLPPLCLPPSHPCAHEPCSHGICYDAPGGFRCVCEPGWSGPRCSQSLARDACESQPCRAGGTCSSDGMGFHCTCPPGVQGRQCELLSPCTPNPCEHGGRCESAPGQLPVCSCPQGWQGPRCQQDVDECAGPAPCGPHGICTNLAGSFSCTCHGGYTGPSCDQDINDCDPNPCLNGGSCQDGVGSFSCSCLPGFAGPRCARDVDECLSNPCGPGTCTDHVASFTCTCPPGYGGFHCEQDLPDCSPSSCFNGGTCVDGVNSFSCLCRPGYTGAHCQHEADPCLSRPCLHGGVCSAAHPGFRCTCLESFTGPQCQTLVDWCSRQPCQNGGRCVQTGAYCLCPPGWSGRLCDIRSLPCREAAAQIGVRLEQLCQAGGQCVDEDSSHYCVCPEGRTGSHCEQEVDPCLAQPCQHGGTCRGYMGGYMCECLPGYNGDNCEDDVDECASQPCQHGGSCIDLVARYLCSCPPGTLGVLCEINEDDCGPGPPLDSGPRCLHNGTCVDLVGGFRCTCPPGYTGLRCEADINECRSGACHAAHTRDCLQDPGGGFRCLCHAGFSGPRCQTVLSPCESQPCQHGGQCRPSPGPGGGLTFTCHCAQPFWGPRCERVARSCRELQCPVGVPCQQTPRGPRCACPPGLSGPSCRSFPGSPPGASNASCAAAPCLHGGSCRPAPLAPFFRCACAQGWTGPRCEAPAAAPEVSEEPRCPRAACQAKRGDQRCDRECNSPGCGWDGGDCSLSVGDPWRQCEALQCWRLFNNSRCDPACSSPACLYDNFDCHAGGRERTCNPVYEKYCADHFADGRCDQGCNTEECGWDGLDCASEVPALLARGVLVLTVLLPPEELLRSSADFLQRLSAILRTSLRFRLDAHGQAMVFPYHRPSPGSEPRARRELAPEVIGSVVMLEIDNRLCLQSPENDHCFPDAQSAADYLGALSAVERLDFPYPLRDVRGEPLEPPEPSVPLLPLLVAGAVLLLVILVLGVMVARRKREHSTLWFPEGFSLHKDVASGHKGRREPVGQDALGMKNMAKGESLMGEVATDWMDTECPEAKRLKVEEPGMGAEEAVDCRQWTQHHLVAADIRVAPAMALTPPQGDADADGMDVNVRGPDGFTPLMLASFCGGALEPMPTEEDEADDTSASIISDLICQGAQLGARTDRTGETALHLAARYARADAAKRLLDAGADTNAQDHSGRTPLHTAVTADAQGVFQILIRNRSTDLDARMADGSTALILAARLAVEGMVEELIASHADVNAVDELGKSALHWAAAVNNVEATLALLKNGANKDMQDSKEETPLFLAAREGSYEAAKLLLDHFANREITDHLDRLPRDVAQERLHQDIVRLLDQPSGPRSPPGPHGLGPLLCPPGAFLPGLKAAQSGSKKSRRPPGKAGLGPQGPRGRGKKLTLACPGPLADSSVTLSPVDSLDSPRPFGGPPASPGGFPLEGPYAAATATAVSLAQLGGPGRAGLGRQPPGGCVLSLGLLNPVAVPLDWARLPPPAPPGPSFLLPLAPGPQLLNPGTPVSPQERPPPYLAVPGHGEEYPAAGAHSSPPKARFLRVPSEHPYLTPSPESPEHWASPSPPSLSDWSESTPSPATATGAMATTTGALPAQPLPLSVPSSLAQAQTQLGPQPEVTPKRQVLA

[10] = small-molecule microarray binders of probe aEGFR, primary screen, biochemical, biotinylated probe, 635/667 nm fluorescence (AID 1097); details: higher = more signal;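 also: probe is a biotinylated anti-EGFR antibody binding compounds printed on slides; score combines fluorescence near 667 nm and signal to noise of each spot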
[11] = system: Plasmodium falciparum Sir2 (PF13_0152, Sir2A); experiment: pfSir2 binders on small-molecule microarrays, primary screen, biochemical, small-molecule microarray, 635 nm fluorescence (AID 1098); details: small-molecule microarray binding, fluorescence 635 nm; higher = more signal;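 also: score merges spot fluorescence intensity with its signal-to-noise ratio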
[12] = small-molecule microarray binders of probe aDKK1, primary screen, biochemical, biotinylated probe, 635/667 nm fluorescence (AID 1099); details: higher = more signal;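 also: score merges 667nm spot fluorescence with signal to noise across triplicate slides; reference of the scale not given here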
[13] = small-molecule microarray binders of probe aCHRDL2, primary screen, biochemical, biotinylated probe, 635/667 nm fluorescence (AID 1100); details: higher = more signal
[14] = splicing luciferase reporter signal modulators, primary screen, spliceosome inhibition project, cell-based, HEK293, splice +/- reporter (AID 1101); details: luminescence, 24 h, higher = more signal, called active from +8 up or from −8 down;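 also: HEK293 cells carrying a splicing-competent luciferase reporter gene; test concentration not given here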
[15] = biological target: Fibroblast growth factor 10 (Homo sapiens) (UniProt O15520); experiment: FGF10 binders on small-molecule microarrays, primary screen, biochemical, small-molecule microarray, 635 nm fluorescence (AID 1102); details: FGF10 binding, fluorescence 635 nm, higher = more signal
Fibroblast growth factor 10 (Homo sapiens), sequence (O15520 whole entry, looked up): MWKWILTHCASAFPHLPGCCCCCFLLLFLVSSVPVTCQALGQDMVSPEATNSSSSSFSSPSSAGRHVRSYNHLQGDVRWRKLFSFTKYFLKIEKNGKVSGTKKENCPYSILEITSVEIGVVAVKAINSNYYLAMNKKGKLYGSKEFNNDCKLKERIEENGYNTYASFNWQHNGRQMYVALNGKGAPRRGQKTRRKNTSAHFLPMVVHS

[16] = system: glycogen synthase kinase-3 (GSK3A per assay name; protocol says GSK3B); experiment: GSK3 binders on small-molecule microarrays, primary screen, biochemical, small-molecule microarray, 635 nm fluorescence, GSK3A (AID 1103); details: small-molecule microarray binding, fluorescence 635 nm; higher = more signal; also: the record names both GSK3A and GSK3B
[17] = biological target: Epidermal growth factor receptor (Homo sapiens) (UniProt P00533); experiment: EGFR binders on small-molecule microarrays, primary screen, biochemical, small-molecule microarray, 635 nm fluorescence (AID 1104); details: EGFR binding, higher = more signal;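 also: score merges 667 nm emission intensity with spot signal to noise over triplicate slides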
Epidermal growth factor receptor (Homo sapiens), sequence (P00533 whole entry, looked up): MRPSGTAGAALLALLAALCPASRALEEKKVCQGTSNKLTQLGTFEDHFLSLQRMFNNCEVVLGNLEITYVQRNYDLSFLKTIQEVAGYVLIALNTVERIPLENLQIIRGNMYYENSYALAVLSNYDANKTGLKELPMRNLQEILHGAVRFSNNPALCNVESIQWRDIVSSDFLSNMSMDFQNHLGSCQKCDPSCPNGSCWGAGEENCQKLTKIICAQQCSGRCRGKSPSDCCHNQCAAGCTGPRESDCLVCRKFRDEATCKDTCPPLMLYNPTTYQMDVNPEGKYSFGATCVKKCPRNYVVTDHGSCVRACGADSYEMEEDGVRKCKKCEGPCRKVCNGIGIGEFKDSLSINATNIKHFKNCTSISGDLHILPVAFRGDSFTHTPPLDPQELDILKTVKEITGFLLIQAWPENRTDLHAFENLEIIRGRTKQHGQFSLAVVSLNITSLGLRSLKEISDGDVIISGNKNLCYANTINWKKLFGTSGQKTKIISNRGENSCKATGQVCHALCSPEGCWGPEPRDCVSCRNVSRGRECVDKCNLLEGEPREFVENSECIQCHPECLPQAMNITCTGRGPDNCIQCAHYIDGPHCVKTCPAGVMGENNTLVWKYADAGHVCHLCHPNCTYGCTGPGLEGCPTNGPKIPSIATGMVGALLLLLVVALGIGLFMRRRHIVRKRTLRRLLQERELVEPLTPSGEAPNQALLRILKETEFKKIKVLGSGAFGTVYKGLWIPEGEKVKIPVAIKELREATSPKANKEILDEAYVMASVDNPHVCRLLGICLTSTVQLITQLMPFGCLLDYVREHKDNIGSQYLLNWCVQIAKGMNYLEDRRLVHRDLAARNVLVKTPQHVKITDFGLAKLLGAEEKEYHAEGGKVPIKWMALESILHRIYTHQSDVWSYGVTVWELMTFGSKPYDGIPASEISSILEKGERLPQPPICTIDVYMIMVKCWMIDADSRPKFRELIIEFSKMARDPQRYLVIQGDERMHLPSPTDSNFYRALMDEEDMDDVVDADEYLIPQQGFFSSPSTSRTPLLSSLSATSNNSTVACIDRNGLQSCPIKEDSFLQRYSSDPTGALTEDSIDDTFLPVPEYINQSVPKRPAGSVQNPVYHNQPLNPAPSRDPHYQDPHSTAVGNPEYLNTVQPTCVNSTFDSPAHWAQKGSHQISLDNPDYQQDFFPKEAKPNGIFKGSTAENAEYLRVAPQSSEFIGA

[18] = biological target: Follistatin-related protein 3 (Homo sapiens) (UniProt O95633); experiment: FSTL3 binders on small-molecule microarrays, primary screen, biochemical, small-molecule microarray, 635 nm fluorescence (AID 1105); details: FSTL3 binding, higher = more signal;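 also: score merges emission near 667 nm and signal to noise per printed spot across three slides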
Follistatin-related protein 3 (Homo sapiens), sequence (O95633 whole entry, looked up): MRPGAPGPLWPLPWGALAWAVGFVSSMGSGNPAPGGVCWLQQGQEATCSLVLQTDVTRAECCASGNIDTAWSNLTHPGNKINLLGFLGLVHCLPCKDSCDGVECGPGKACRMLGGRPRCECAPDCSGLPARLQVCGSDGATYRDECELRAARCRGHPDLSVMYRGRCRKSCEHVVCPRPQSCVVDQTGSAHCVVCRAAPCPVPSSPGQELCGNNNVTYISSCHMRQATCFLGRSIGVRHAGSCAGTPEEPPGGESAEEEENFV

[19] = biological target: Dickkopf-related protein 1 (Homo sapiens) (UniProt O94907); experiment: DKK1 binders on small-molecule microarrays, primary screen, biochemical, small-molecule microarray, 635 nm fluorescence scan (AID 1106); details: DKK1 binding, higher = more signal;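 also: score merges emission near 667 nm with signal to noise over three replicate slides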
Dickkopf-related protein 1 (Homo sapiens), sequence (O94907 whole entry, looked up): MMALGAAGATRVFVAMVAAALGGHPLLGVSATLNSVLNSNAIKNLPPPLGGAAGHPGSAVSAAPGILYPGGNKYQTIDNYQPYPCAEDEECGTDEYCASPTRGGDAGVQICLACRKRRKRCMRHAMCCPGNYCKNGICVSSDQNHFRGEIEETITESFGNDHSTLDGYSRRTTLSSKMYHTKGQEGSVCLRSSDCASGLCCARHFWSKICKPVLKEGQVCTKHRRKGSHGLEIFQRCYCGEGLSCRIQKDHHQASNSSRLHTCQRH

[20] = system: Inhibin beta A chain (activin A); experiment: INHBA (activin A) binders on microarrays, primary screen, biochemical, small-molecule microarray, 635 nm fluorescence scan (AID 1107); details: small-molecule microarray binding, higher = more signal;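 also: mouse activin A protein probed at 4.33 µg/mL on printed slides; score merges bound-protein fluorescence near 667 nm with spot signal-to-noise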

Compound | composite z-score [1] | z-score [2] | z-score [3] | z-score [4] | composite z-score [5] | z-score [6] | composite z-score [7] | composite z-score [8] | composite z-score [9] | composite z-score [10] | composite z-score [11] | composite z-score [12] | composite z-score [13] | z-score [14] | composite z-score [15] | composite z-score [16] | composite z-score [17] | composite z-score [18] | composite z-score [19] | composite z-score [20]
C=C(/C(=C/C[C@H](OC(=O)c1ccncc1)c1ccc(OCCO)cc1)c1cc(C(=O)OC)ccc1OC)C(C)C | 1.03 | 0.236 (inactive) | -1.26 (inactive) | -0.359 (inactive) | 1.73 | 1.09 (inactive) | -0.072 | 0.609 | 0.381 | 0.122 | 0.569 | 0.031 | 0.244 | -0.821 (inactive) | 1.42 | -0.534 | -0.114 | 0.487 | 0.178 | 1.13
C=CCNC(=O)[C@@H]1[C@H]2C(=O)O[C@H](c3ccccc3)[C@H](c3ccccc3)N2[C@H](c2ccc(OCCO)cc2)[C@@]12C(=O)N(C(=O)OCCOC)c1ccc(C#CCNC(N)=O)cc12 | 1.4 | 2.15 (inactive) | -0.221 (inactive) | 3.97 (inactive) | 1.61 | 1.98 (inactive) | 0.0565 | 0.954 | 1.13 | -0.0069 | 1.43 | 0.478 | 0.747 | 0.184 (inactive) | 0.704 | 0.549 | 0.555 | 0.898 | 0.554 | 1.2
COC(=O)c1c(CC[C@@H](CO)NC(=O)N[C@H](Cc2ccccc2)Cn2cc(-c3ccccn3)nn2)oc(C(C)=O)c1C(=O)OC | 0.73 | -0.413 (inactive) | 0.0254 (inactive) | -0.398 (inactive) | 1.68 | -0.419 (inactive) | -0.207 | -0.151 | 0.0619 | -0.096 | 1.48 | -0.123 | -0.379 | 1.01 (inactive) | 0.384 | 0.17 | -0.371 | -0.15 | -0.328 | -0.285
NC(=O)[C@@H]1[C@H]2C(=O)O[C@H](c3ccccc3)[C@H](c3ccccc3)N2[C@H](c2ccc(OCCO)cc2)[C@@]12C(=O)Nc1ccc(C#CC3=CCCCC3)cc12 | 1.55 | 0.529 (inactive) | 0.544 (inactive) | 2.91 (inactive) | 2.08 | 1.69 (inactive) | 0.0209 | 1.35 | 0.951 | -0.0343 | 1.36 | -0.134 | -0.233 | -0.857 (inactive) | 1.21 | 1.32 | 0.544 | 0.588 | 0.372 | 0.357
O=C1C2C=CC(C(O)c3cc(C(F)(F)F)cc(C(F)(F)F)c3)N(Nc3ccccc3)C2C(=O)N1c1ccccc1 (stereo not given) | 1.29 | 1 (inactive) | -0.158 (inactive) | 3.15 (inactive) | 3.23 | -0.747 (inactive) | -0.0156 | -0.105 | 0.581 | -0.0536 | 1.24 | 0.723 | 0.433 | -2.9 (inactive) | -0.239 | 0.22 | -0.303 | -0.154 | -0.667 | 1.01
